{
  "source": "paper PMC8384837",
  "about": "“Expanding the binding specificity for RNA recognition by a PUF domain”",
  "assay_in_all_cases": "yeast three-hybrid, YBZ-1, SC-Leu-His + 0.5 mM 3-AT, 4 days",
  "conditions_in_all_cases": "tags: N-Gal4 AD-HA kept; label: inside an RPR1-promoter hybrid RNA with tandem MS2 sites; ssRNA",
  "key": {"PUM1 PUF domain R5-KNL": {"molecular_target": "PUM1 PUF domain R5-KNL (Homo sapiens, UniProt Q14671 828-1176, C1007K;R1008N;Q1011L)", "procedure,_shortened": "(§1)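 Sequencing with Illumina followed PCR amplification of the repeat regions from transformants grown four days on SC-Leu (input) or SC-Leu-His + 0.5 mM 3-AT (selection). The transformants were strain YBZ-1 with a LexA–MS2 coat fusion and a HIS3 reporter, carrying Pumilio-1 PUF domain libraries and matching RNA elements. The interaction score is the log change in variant frequency from input to selection, computed in log2 with a pseudocount of 1 for absent variants.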"}, "PUM1 PUF domain R5-RCD": {"molecular_target": "PUM1 PUF domain R5-RCD (Homo sapiens, UniProt Q14671 828-1176, C1007R;R1008C;Q1011D)", "procedure,_shortened": "as §1"}, "PUM1 PUF domain R5-KRA": {"molecular_target": "PUM1 PUF domain R5-KRA (Homo sapiens, UniProt Q14671 828-1176, C1007K;Q1011A)", "procedure,_shortened": "as §1"}, "PUM1 PUF domain R3-LRL": {"molecular_target": "PUM1 PUF domain R3-LRL (Homo sapiens, UniProt Q14671 828-1176, C935L;Q939L)", "procedure,_shortened": "as §1"}, "PUM1 PUF domain R4-SRS": {"molecular_target": "PUM1 PUF domain R4-SRS (Homo sapiens, UniProt Q14671 828-1176, N971S;H972R;Q975S)", "procedure,_shortened": "as §1"}, "PUM1 PUF domain R2-RRV": {"molecular_target": "PUM1 PUF domain R2-RRV (Homo sapiens, UniProt Q14671 828-1176, N899R;Y900R;Q903V)", "procedure,_shortened": "as §1"}, "PUM1 PUF domain R4-DRI": {"molecular_target": "PUM1 PUF domain R4-DRI (Homo sapiens, UniProt Q14671 828-1176, N971D;H972R;Q975I)", "procedure,_shortened": "as §1"}, "PUM1 PUF domain R3-SSQ": {"molecular_target": "PUM1 PUF domain R3-SSQ (Homo sapiens, UniProt Q14671 828-1176, C935S;R936S)", "procedure,_shortened": "as §1"}, "PUM1 PUF domain R3-VCI": {"molecular_target": "PUM1 PUF domain R3-VCI (Homo sapiens, UniProt Q14671 828-1176, C935V;R936C;Q939I)", "procedure,_shortened": "as §1"}, "PUM1 PUF domain R1-KYV": {"molecular_target": "PUM1 PUF domain R1-KYV (Homo sapiens, UniProt Q14671 828-1176, S863K;R864Y;Q867V)", "procedure,_shortened": "as §1"}},
  "data": [
    {"sequence": "GGCUAGAACUAGUGGAUCCCCCGGCGCCCGGCGGCUCGAGCCCGGGUAAGUGUCAAUAGUCUGCAUGCCGCCGGGCGCCAUGCCUGCAGGUCGACUCUAGAAAACAUG", "values": [
      {"measurement": "binding signal", "setting": "PUM1 PUF domain R5-KNL", "value": "4.73 log2 enrichment (interaction score)"},
      {"measurement": "binding signal", "setting": "PUM1 PUF domain R5-RCD", "value": "3.7 log2 enrichment (interaction score)"},
      {"measurement": "binding signal", "setting": "PUM1 PUF domain R5-KRA", "value": "2.92 log2 enrichment (interaction score)"}
    ]},
    {"sequence": "GGCUAGAACUAGUGGAUCCCCCGGCGCCCGGCGGCUCGAGCCCGGGUAAGUGUAAUUAGUCUGCAUGCCGCCGGGCGCCAUGCCUGCAGGUCGACUCUAGAAAACAUG", "values": [
      {"measurement": "binding signal", "setting": "PUM1 PUF domain R3-LRL", "value": "0.28 log2 enrichment (interaction score)"}
    ]},
    {"sequence": "GGCUAGAACUAGUGGAUCCCCCGGCGCCCGGCGGCUCGAGCCCGGGUAAGUGUAUAUAGUCUGCAUGCCGCCGGGCGCCAUGCCUGCAGGUCGACUCUAGAAAACAUG", "values": [
      {"measurement": "binding signal", "setting": "PUM1 PUF domain R4-SRS", "value": "0.95 log2 enrichment (interaction score)"}
    ]},
    {"sequence": "GGCUAGAACUAGUGGAUCCCCCGGCGCCCGGCGGCUCGAGCCCGGGUAAGUGUUAAUAGUCUGCAUGCCGCCGGGCGCCAUGCCUGCAGGUCGACUCUAGAAAACAUG", "values": [
      {"measurement": "binding signal", "setting": "PUM1 PUF domain R5-RCD", "value": "2.68 log2 enrichment (interaction score)"},
      {"measurement": "binding signal", "setting": "PUM1 PUF domain R5-KRA", "value": "0.81 log2 enrichment (interaction score)"}
    ]},
    {"sequence": "GGCUAGAACUAGUGGAUCCCCCGGCGCCCGGCGGCUCGAGCCCGGGUAAGUGUAAAGAGUCUGCAUGCCGCCGGGCGCCAUGCCUGCAGGUCGACUCUAGAAAACAUG", "values": [
      {"measurement": "binding signal", "setting": "PUM1 PUF domain R2-RRV", "value": "2.5 log2 enrichment (interaction score)"}
    ]},
    {"sequence": "GGCUAGAACUAGUGGAUCCCCCGGCGCCCGGCGGCUCGAGCCCGGGUAAGUGUACAUAGUCUGCAUGCCGCCGGGCGCCAUGCCUGCAGGUCGACUCUAGAAAACAUG", "values": [
      {"measurement": "binding signal", "setting": "PUM1 PUF domain R4-SRS", "value": "1.59 log2 enrichment (interaction score)"}
    ]},
    {"sequence": "GGCUAGAACUAGUGGAUCCCCCGGCGCCCGGCGGCUCGAGCCCGGGUAAGUGUAAGUAGUCUGCAUGCCGCCGGGCGCCAUGCCUGCAGGUCGACUCUAGAAAACAUG", "values": [
      {"measurement": "binding signal", "setting": "PUM1 PUF domain R3-LRL", "value": "2.89 log2 enrichment (interaction score)"}
    ]},
    {"sequence": "GGCUAGAACUAGUGGAUCCCCCGGCGCCCGGCGGCUCGAGCCCGGGUAAGUGUAAAUAGUCUGCAUGCCGCCGGGCGCCAUGCCUGCAGGUCGACUCUAGAAAACAUG", "values": [
      {"measurement": "binding signal", "setting": "PUM1 PUF domain R4-DRI", "value": "5.23 log2 enrichment (interaction score)"},
      {"measurement": "binding signal", "setting": "PUM1 PUF domain R4-SRS", "value": "3.11 log2 enrichment (interaction score)"},
      {"measurement": "binding signal", "setting": "PUM1 PUF domain R3-SSQ", "value": "2.66 log2 enrichment (interaction score)"},
      {"measurement": "binding signal", "setting": "PUM1 PUF domain R3-VCI", "value": "2.74 log2 enrichment (interaction score)"}
    ]},
    {"sequence": "GGCUAGAACUAGUGGAUCCCCCGGCGCCCGGCGGCUCGAGCCCGGGUAAGUGUAAAUUGUCUGCAUGCCGCCGGGCGCCAUGCCUGCAGGUCGACUCUAGAAAACAUG", "values": [
      {"measurement": "binding signal", "setting": "PUM1 PUF domain R1-KYV", "value": "2.06 log2 enrichment (interaction score)"}
    ]}
  ]
}
